Measured values taken from PubChem BioAssay AID492998 (Southern Research Specialized Biocontainment Screening …, 2010).
About 550 (24%) of roughly 2,300 compounds were called active. The rule behind the calls is not given here. These entries were drawn from the full list. Results with a measured potency or affinity are listed apart.

experiment: Vero E6 cell cytotoxicity, dose response, cytotoxicity control for non-replicating M. tuberculosis project, secondary assay (AID 492998); conditions: series mostly up to 20 µM

SMILES | outcome
CC(C)[C@H](NC(=O)c1ccc(Br)cc1)C(=O)NC1CCCCC1 | inactive
O=C(c1cc([N+](=O)[O-])cc([N+](=O)[O-])c1)N(Cc1nnc(-c2ccccc2Cl)o1)C1CC1 | inactive
CC(=O)N1CCN(C(=O)CC2OC(=O)c3ccccc32)CC1 (centres undefined) | inactive
Cc1c(Cl)cccc1-c1ccc(CNCc2ccccn2)o1 | inactive
Cc1ccsc1C(=O)OCC(=O)NCCC1=CCCCC1 | inactive
COCCn1c(C)cc(C(=O)COC(=O)c2ccc(Br)o2)c1C | inactive
COc1cc(/C=C2/C(=O)NN(c3cccc(F)c3)C2=O)ccc1OC(=O)c1ccco1 | inactive
CC(C)(C)OC(=O)N/N=C\c1ccc([N+](=O)[O-])s1 | inactive
O=C(Nc1ccc(Cl)c(Cl)c1)O/N=C/c1ccncc1 | inactive
CCCCN(C/C=C/c1ccccc1OC)Cc1ccccc1 | inactive
CCCOC(=O)c1ccc(NC(=O)c2ccc(Br)o2)cc1 | inactive
COc1ccc(-c2nc(C=O)cs2)cc1 | inactive
Cc1cccc(NC(=O)COc2ccc(Br)cc2)n1 | inactive
COc1cccc(NC(=O)c2cc3ccccc3oc2=O)c1 | inactive
Cc1ccc(C(=O)c2cncc(Br)c2)cc1 | inactive
CC(=O)Oc1ccc(/C=C2\N=C(C3CCCCC3)OC2=O)cc1 | inactive
CCCCOc1ccc(-c2nnn(C(C)C(=O)OCC)n2)cc1 (centres undefined) | inactive
Clc1ccc(N=c2ssnc2Cl)nc1 | inactive
Cc1ccccc1N1CCN(Cc2ccc([N+](=O)[O-])o2)CC1 | inactive
O=[N+]([O-])c1ccc(CN2CCN(c3ccccc3Cl)CC2)o1 | inactive
O=C(c1ccc([N+](=O)[O-])s1)N1CCN(c2cccc(Cl)c2)CC1 | inactive
COc1ccccc1N1CCN(C(=O)c2ccc([N+](=O)[O-])s2)CC1 | inactive
CCOC(=O)COc1ccc2c(=O)c(-c3ccccc3OC)coc2c1 | inactive
COc1ccc(OCCOC(=O)CCS(=O)(=O)c2ccc(C)cc2)cc1 | inactive

SMILES | outcome
C=CCN(CC=C)CC(=O)Nc1ccc(S(N)(=O)=O)cc1 | inactive
O=C1N/C(=N\c2ccccn2)SC1Cc1ccc(Cl)cc1 (centres undefined) | inactive
COc1ccc(OCCSc2nnc(Cc3cccc4ccccc34)n2N)cc1 | inactive
CC1=CC2=NC(=O)/C(=C\c3ccc(OC(=O)c4ccco4)cc3)C(=N)N2O1 | inactive
Cn1[nH]c(-c2ccccc2)c(/C=N/O)c1=O | inactive
CS/C(Nc1cc(Cl)ccc1Cl)=C(/C#N)C(=O)c1ccco1 | inactive
COc1ccc(N2C(=O)C(F)(F)C2c2cccc(F)c2)cc1 (centres undefined) | inactive
O=C(NN=C(Cc1ccccc1)Cc1ccccc1)c1ccncc1 | inactive
O=C(N/N=C/C=C/c1ccccc1)c1ccncc1 | inactive
O=C(CN1CCN(c2ccccc2)CC1)Nc1nnc(-c2ccccc2)s1 | inactive
Cc1ccc(C(=O)COC(=O)c2cccs2)cc1 | inactive
CCCCCn1nnc2c(=O)oc3ccccc3c21 | inactive
CCOc1ccc(NCC(=O)c2ccc(C)cc2)cc1 | inactive
CCc1ccc(C2=C/C(=C/c3cccnc3)C(=O)O2)cc1 | inactive
O=C(NN=C1C2CC3CC1CC(Cl)(C3)C2)c1cccs1 | inactive
CC(C)(C)c1ccc(NC(=O)COc2ccc(-n3ccnc3)cc2)cc1 | inactive
Cn1c(-c2cccc([N+](=O)[O-])c2)cnc1NCc1cccc(F)c1 | inactive
Cc1cc(Cl)ccc1OC(C)C(=O)Nc1ccc([N+](=O)[O-])cn1 (centres undefined) | inactive
Cc1ccc(C)c(NC(=O)c2cc([N+](=O)[O-])cc([N+](=O)[O-])c2)c1 | inactive
O=C(C/C=N\OCc1ccc([N+](=O)[O-])cc1)Nc1ccc(F)cc1F | inactive
Cc1cc(C)cc(OC(=O)CCN2C(=O)c3ccccc3C2=O)c1 | inactive
O=C1c2ccccc2C(=O)N1CCOc1ccc(F)cc1 | inactive
O=c1oc2ccccc2c(Nc2ccccc2O)c1[N+](=O)[O-] | inactive
CCOc1ccc(NC(=O)c2nnn(CC(=O)Nc3ccccc3OC)c2N)cc1 | inactive

SMILES | outcome
O=C(c1cc2ccccc2o1)N1CCN(Cc2ccccc2)CC1 | inactive
C/C(=N\NC(=O)c1ccccc1)c1nc2ccccc2n1C | inactive
C/C(=N\NC(=O)c1ccc([N+](=O)[O-])c(C)c1)c1ccccc1Cl | inactive
COc1cc(/C=N/N(C)C)ccc1OC(=O)c1cccs1 | inactive
Cc1cc(Cl)cc(C)c1OCCCCn1ccnc1 | inactive
Clc1ccc(SCCCCn2ccnc2)cc1 | inactive
Cc1ccc(CCC(=O)Nc2ccccc2F)s1 | inactive
O=C(COC(=O)c1ccccc1)NCc1cccs1 | inactive
O=C(CCc1ccc(Oc2cc([N+](=O)[O-])cc([N+](=O)[O-])c2)cc1)N1CCCCC1 | inactive
CSc1nn(-c2ccc(C(=O)OCC(=O)NC(=O)NC(C)C)cc2)c(=S)s1 | inactive
CCN1C(=O)CC(N2CCC(c3nc4ccccc4[nH]3)CC2)C1=O (centres undefined) | inactive
CC(NCCCOc1cccc2ccccc12)c1ccccc1 (centres undefined) | inactive
O=C(COC(=O)c1ccccc1)NC12CC3CC(CC(C3)C1)C2 | inactive
CCOC(=O)C1CSC(CC(=O)Nc2ccc(Cl)c(Cl)c2)C(=O)N1 (centres undefined) | inactive
O=C(C/C=N\OCc1ccc([N+](=O)[O-])cc1)Nc1ccc(Cl)cc1 | inactive
NC(=O)c1ccc(-c2ccc(Br)cc2)o1 | inactive
O=C(Nc1nccs1)c1ccc(-c2ccc(Cl)cc2)o1 | inactive
O=C(Nc1cccnc1)c1ccc(-c2ccc(Cl)cc2)o1 | inactive
CCOc1ccc(C(=O)Nc2ccc(N3CCN(C)CC3)cc2)cc1Br | inactive
O=C(CN1CCC(Cc2ccccc2)CC1)NC(=O)NC1CCCCC1 | inactive
Cc1ccc2[nH]c3c(c2c1)CCCC3NCCO (centres undefined) | inactive
Cc1ccc(-c2nnc(-c3ccccc3)o2)cc1 | inactive
c1ccc(-c2n[nH]c(-c3ccccn3)n2)nc1 | inactive
CCOC(=O)N1CCC(NC(=O)C2CCN(c3nc(-c4ccc(OC)cc4)no3)CC2)CC1 | inactive

SMILES | outcome
COc1cccc(OC(=O)c2cc3ccccc3oc2=O)c1 | inactive
CCOC(=O)Cn1cc(C#N)c2cccc(CC)c21 | inactive
Cc1ccc(S(=O)(=O)NCC(=O)OCCOc2cccc(Cl)c2)cc1 | inactive
Cc1cccnc1NC(=O)C1COc2ccccc2O1 (centres undefined) | inactive
O=C(OCc1nnc(-c2ccccc2)o1)c1cc([N+](=O)[O-])ccc1Cl | inactive
CC(C)OC(=O)c1c2c(n3ccccc13)C(=O)c1ccccc1C2=O | inactive
O=C(c1ccc(Br)o1)N1CCC(Cc2ccccc2)CC1 | inactive
O=C(COc1ccc(Br)cc1)Nc1ccc([N+](=O)[O-])cn1 | inactive
O=C(N/N=C/c1coc2ccccc2c1=O)c1ccc(Cl)cc1 | inactive
O=C(OCC(=O)N1CCN(c2ccccc2)CC1)c1ccc(Cl)cc1[N+](=O)[O-] | inactive
COC(=O)C1=C(N)OC2=C(C(=O)CC(C)(C)C2)C1c1cccnc1 (centres undefined) | inactive
O=C(OCC(=O)N1CCCC1)c1cc(Br)ccc1Cl | inactive
O=C(N/N=C/c1ccccn1)c1cccc(S(=O)(=O)Nc2ccccc2Cl)c1 | inactive
Cc1ccc2oc(=O)c3cc(C(=O)NCCCN4CCCCCC4)sc3c2c1 | inactive
Cc1cc(C)n2nc(S(=O)(=O)Nc3c(Cl)cccc3Cl)nc2n1 | inactive
CS(=O)(=O)Nc1cccc2cccnc12 | inactive
CC1C/C(=N/NC(=O)c2cccc(F)c2)c2ccc(O)cc2C1 (centres undefined) | inactive
CCOCC(=O)Nc1nc2ccc(C)cc2s1 | inactive
O=C(Nc1nccs1)c1ccccn1 | inactive
Cc1ccc2nc(NC(=O)COC(=O)c3ccc(Br)o3)sc2c1 | inactive
O=C(O)c1ccccc1-c1ccccc1C(=O)Nc1nc2ccccc2s1 | inactive
O=C(NNc1nc2ccccc2s1)c1ccc(F)cc1 | inactive
O=C(Nc1c(F)cc(F)cc1Br)c1cc(-c2ccccc2)on1 | inactive
CC1=NN(C(=O)c2ccccc2Cl)C(O)(c2ccccc2)C1 (centres undefined) | inactive

SMILES | outcome
CCc1nnc(N/N=C/c2ccc(N3CCC(C)CC3)c([N+](=O)[O-])c2)n1N | inactive
COc1ccc(C(=O)COC(=O)c2ccccc2O)c(OC)c1 | inactive
COC(=O)c1cc(/C=C/c2ccccc2)on1 | inactive
COc1cc(/C=C2/C(=O)NN(c3ccc(Cl)cc3)C2=O)ccc1OC(=O)c1ccco1 | inactive
CC(C)CNc1nc(=S)nc(N(C)C)[nH]1 | inactive
Cc1cccc(NC(=O)COC(=O)CCc2c[nH]c3ccccc23)c1 | inactive
O=C(OCC(=O)N1CCN(c2ccccc2)CC1)c1ccc2ccccc2n1 | inactive
O=[N+]([O-])c1ccc(CN2CCN(c3ccc(F)cc3)CC2)o1 | inactive
CCOC(=O)c1cc(-c2csc(COc3ccccc3Cl)n2)on1 | inactive
O=C(NCCc1ccccc1)c1nc(-c2cccs2)no1 | inactive
COc1cccc2cc(C(=O)NCc3ccc(F)cc3)c(=N)oc12 | inactive
c1cncc(-c2noc(CC3CCCCC3)n2)c1 | inactive
CCN1CCC(=NNC(=O)c2ccco2)CC1 | inactive
O=C1NC2(CCC3(CC2)OCCO3)NN1c1ccc(Cl)cc1 | inactive
CC(NC(=O)c1cccc(F)c1)C1CC2CCC1C2 (centres undefined) | inactive
Cc1ccc(C(C)C)c(OCC(=O)OCc2c(C)noc2C)c1 | inactive
CC1CCN(C(=O)c2ccc(-c3ccccc3Cl)o2)CC1 | inactive
Cc1ccc(C(=O)n2c(N)nc3ccccc32)cc1 | inactive
CCCn1c(CNc2ccccc2O)nc2ccccc21 | inactive
CCn1c(-c2ccco2)nc2ccccc21 | inactive
O=C(Nc1nc2ccccc2n1CCN1CCCC1)c1ccc(Cl)cc1 | inactive
Cc1ccc(CC(=O)Nc2ccc(Cl)cn2)cc1 | inactive
COc1cccc(-c2cc3nc4c(c(NCC(C)(C)CN(C)C)n3n2)CCCC4)c1 | inactive
